Among the test systems are SR leukemia; RPMI-8226 leukemia; OVCAR-5 ovarian; OVCAR-4 ovarian; SK-OV-3 ovarian; IGROV1 ovarian; OVCAR-3 ovarian; HS 578T breast; NCI/ADR-RES ovarian; T-47D breast; BT-549 breast; MDA-MB-435 melanoma; SW-620 colon; MCF7 breast; HCT-116 colon; HCC-2998 colon; KM12 colon; OVCAR-8 ovarian.
Holding throughout (experiment): NCI-60 one-dose screen, 48 h (100 = growth as untreated, 0 = no growth, -100 = all killed)
Holding throughout (conditions): 10 µM unless noted

Compounds without any hit were thinned out: in the full panel of roughly 83,000, 20% have a hit.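 Interpretation: 100, growth as untreated; towards 0, rising growth inhibition; 0, no net growth; 0 to -100, cell death. Compounds scoring below 10 were considered active.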 Values without a mark were called inactive. Active and inactive are the calls of the source.

Consider `COc1ccc(Cn2cc3c(c2-c2cc(OC)c(OC)c(OC)c2)CCc2c(CN4CCOCC4)noc2-3)cc1`, for which the growth in the experiment with SR leukemia was 23.8%; in the experiment with RPMI-8226 leukemia, 28.3%; with OVCAR-5 ovarian, 32.1%; with OVCAR-4 ovarian it was 52.8%; in the experiment on SK-OV-3 ovarian, 54.2%; in the experiment with IGROV1 ovarian, 28.3%. The growth in the experiment on OVCAR-3 ovarian was 2.5% (active); with HS 578T breast, 15.3%; with NCI/ADR-RES ovarian, 8.51% (active); with T-47D breast it was 61.5%; in the experiment with BT-549 breast, 76.8%; in the experiment on MDA-MB-435 melanoma, -19.9% (active). Moreover, the growth with SW-620 colon is 30.4%; with MCF7 breast, 16.8%; with HCT-116 colon it was 13.4%; in the experiment with HCC-2998 colon, 21.3%; in the experiment with KM12 colon, 16.9%.
With `Cc1ccc(-c2nnc(SCc3ccc(O)c4ncccc34)o2)cc1`, the growth is 32.8% in the experiment with SR leukemia; 12.2% in the experiment with OVCAR-8 ovarian; 58.2% with OVCAR-5 ovarian; 15.8% in the experiment with OVCAR-4 ovarian; 14.1% in the experiment with SK-OV-3 ovarian; 13.7% in the experiment with IGROV1 ovarian. For the same molecule, the growth is 28.4% with OVCAR-3 ovarian; 15.5% in the experiment with HS 578T breast; 10.7% in the experiment with NCI/ADR-RES ovarian; 13.4% in the experiment with T-47D breast; 30% in the experiment on BT-549 breast; 17.7% with MDA-MB-435 melanoma. The growth in the experiment on SW-620 colon is 14.1%; in the experiment with MCF7 breast it was 10.6%; in the experiment on HCT-116 colon, 18.5%; in the experiment with HCC-2998 colon, 34.4%; in the experiment on KM12 colon it was 11.4%.
In the case of `O=C1CC(=O)N2CSCN(C(c3ccccc3)c3nc4ncncc4[nH]3)C2=N1` (stereo not given), the growth in the experiment on SR leukemia was 118%; with RPMI-8226 leukemia, 107%; with OVCAR-5 ovarian, 111%; in the experiment with OVCAR-4 ovarian, 107%; with SK-OV-3 ovarian, 113%; in the experiment on IGROV1 ovarian, 99.3%. The growth is 107% with OVCAR-3 ovarian; 107% with HS 578T breast; 99.3% with NCI/ADR-RES ovarian; 98.8% with T-47D breast; 105% in the experiment with BT-549 breast; 107% with MDA-MB-435 melanoma. Moreover, the growth in the experiment on SW-620 colon was 102%; in the experiment with MCF7 breast, 93.9%; in the experiment with HCT-116 colon, 105%; in the experiment with HCC-2998 colon it was 99.4%; in the experiment with KM12 colon, 103%.
Take `COc1ccc(NC(=O)CSc2nnc(-c3ccc4nc(-c5ccccc5)[nH]c4c3)o2)cc1`: the growth in the experiment with SR leukemia was 91.2%; in the experiment on OVCAR-8 ovarian, 101%; with OVCAR-5 ovarian it was 101%; with OVCAR-4 ovarian it was 100%; with SK-OV-3 ovarian it was 108%; with IGROV1 ovarian it was 92.9%. The growth in the experiment on OVCAR-3 ovarian was 110%; in the experiment with HS 578T breast, 105%; in the experiment on NCI/ADR-RES ovarian, 101%; in the experiment on T-47D breast, 94.7%; with BT-549 breast, 93.5%; with MDA-MB-435 melanoma, 100%. For the same molecule, the growth with SW-620 colon was 104%; in the experiment with MCF7 breast, 86.2%; with HCT-116 colon it was 102%; in the experiment with HCC-2998 colon, 114%; with KM12 colon it was 99.4%.
Consider `COc1cc(OC)c(/C=C/S(=O)(=O)Cc2ccc(OC)c(NC(=O)CCC(=O)NO)c2)c(OC)c1`, for which the growth in the experiment with SR leukemia is 14.2%; in the experiment with OVCAR-8 ovarian, 17.2%; in the experiment on OVCAR-5 ovarian, 33.9%; in the experiment on OVCAR-4 ovarian it was 45.3%; in the experiment on SK-OV-3 ovarian it was 32.6%; in the experiment with IGROV1 ovarian it was 13.4%. The growth with OVCAR-3 ovarian was 6.69% (active); in the experiment with HS 578T breast, 16.2%; in the experiment on NCI/ADR-RES ovarian, 10.2%; in the experiment on T-47D breast, 86.4%; in the experiment on BT-549 breast, 14.5%; in the experiment with MDA-MB-435 melanoma, -2.23% (active). Besides, the growth with SW-620 colon is 21.7%; in the experiment on MCF7 breast, 11.9%; in the experiment with HCT-116 colon, 3.5% (active); in the experiment on HCC-2998 colon, 10.3%; with KM12 colon, 7.24% (active).
In the case of `O=S(=O)(NCCNc1nccc(-n2cnc3ccccc32)n1)c1ccc(Cl)cc1`, the growth with SR leukemia is 96.3%; in the experiment with OVCAR-8 ovarian, 102%; in the experiment with OVCAR-5 ovarian it was 91.7%; in the experiment on OVCAR-4 ovarian, 95.2%; in the experiment on SK-OV-3 ovarian it was 112%; in the experiment on IGROV1 ovarian, 98.2%. For the same molecule, the growth was 106% in the experiment on OVCAR-3 ovarian; 88.1% with HS 578T breast; 97.8% with NCI/ADR-RES ovarian; 97.1% in the experiment with T-47D breast; 99.3% in the experiment with BT-549 breast; 100% in the experiment on MDA-MB-435 melanoma. In addition, the growth in the experiment on SW-620 colon was 100%; in the experiment on MCF7 breast it was 87.9%; with HCT-116 colon, 94.6%; in the experiment on HCC-2998 colon, 101%; in the experiment on KM12 colon, 97.1%.
As to `O=C1CCCc2nc(Nc3ccc(S(=O)(=O)Nc4ccc([N+](=O)[O-])cc4)cc3)ncc21`, the growth was 105% in the experiment on SR leukemia; 106% in the experiment with OVCAR-8 ovarian; 111% with OVCAR-5 ovarian; 109% in the experiment on SK-OV-3 ovarian; 98% in the experiment on IGROV1 ovarian; 98.9% with OVCAR-3 ovarian. The growth in the experiment with HS 578T breast is 98.4%; in the experiment on NCI/ADR-RES ovarian, 105%; in the experiment with T-47D breast, 105%; in the experiment with BT-549 breast it was 117%; in the experiment with MDA-MB-435 melanoma, 104%; with SW-620 colon, 102%. In addition, the growth in the experiment with MCF7 breast was 95.2%; in the experiment on HCT-116 colon, 108%; in the experiment on HCC-2998 colon, 110%; with KM12 colon, 98.3%.
`N=c1c2cc(-c3ccccc3)oc2ncn1/N=C/c1ccc(Cl)cc1`: the growth with SR leukemia was 35.3%; with OVCAR-8 ovarian it was 95.7%; in the experiment with OVCAR-5 ovarian, 51.7%; with OVCAR-4 ovarian, 17.1%; in the experiment with SK-OV-3 ovarian, 99.7%; in the experiment with IGROV1 ovarian, 53.5%. In addition, the growth with OVCAR-3 ovarian is 6.82% (active); with HS 578T breast, 81.7%; in the experiment on NCI/ADR-RES ovarian, 49.6%; with T-47D breast it was 81%; in the experiment with BT-549 breast it was 105%; in the experiment on MDA-MB-435 melanoma, 72.6%. Further, the growth in the experiment with SW-620 colon was 29.5%; with MCF7 breast it was 70.8%; in the experiment on HCT-116 colon, 66.6%; in the experiment on HCC-2998 colon it was 102%; with KM12 colon, 31%.

For the origin of these results see PubChem BioAssay (NCI).
